The source of these data is PubChem BioAssay AID743025 (Vanderbilt Specialized Chemistry Center, 2013).

The target in this test is Muscarinic acetylcholine receptor M5 (Homo sapiens) (UniProt P08912). Description: inhibition of ACh-evoked M5 calcium signal – cell-based, single concentration, human M5 (AID 743025). The conditions noted are these: CHO-K1 hM5, ACh EC80 calcium flux, Fluo-4; at 10 µM; active compounds read low. A general note: Calcium assays in cells follow changes in intracellular calcium, usually with a dye or a luminescent sensor.
Muscarinic acetylcholine receptor M5 (Homo sapiens), sequence (P08912 whole entry, looked up): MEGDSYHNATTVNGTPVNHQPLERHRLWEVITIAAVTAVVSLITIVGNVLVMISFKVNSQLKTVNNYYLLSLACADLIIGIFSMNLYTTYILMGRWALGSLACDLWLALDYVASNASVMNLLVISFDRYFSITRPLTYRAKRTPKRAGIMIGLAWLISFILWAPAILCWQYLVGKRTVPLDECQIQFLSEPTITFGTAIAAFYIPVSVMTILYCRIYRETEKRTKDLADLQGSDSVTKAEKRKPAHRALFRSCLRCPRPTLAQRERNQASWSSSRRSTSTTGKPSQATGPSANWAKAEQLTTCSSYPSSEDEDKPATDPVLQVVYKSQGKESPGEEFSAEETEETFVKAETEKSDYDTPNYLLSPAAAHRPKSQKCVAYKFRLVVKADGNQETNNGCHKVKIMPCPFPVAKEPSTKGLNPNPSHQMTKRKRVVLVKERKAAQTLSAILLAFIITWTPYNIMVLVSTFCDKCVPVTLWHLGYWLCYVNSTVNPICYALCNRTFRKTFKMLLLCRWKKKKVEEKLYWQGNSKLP

Structures are written as SMILES. Calls of active or inactive are those of the source.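 The calls were made as follows: active = IC50 below 10 µM at human M5 in a calcium flux test, acting as a negative modulator; inactive = the rest.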

For `Cc1cccc(C(=O)N2CCN3C(=O)c4ccccc4C23c2ccccc2)c1` (stereo not given), the activity remaining was 52.7% (active).

With `CN(C)c1ccc(C(=O)N2CCN3C(=O)c4ccccc4C23c2ccccc2)cc1` (stereo not given), the activity remaining is 88% (inactive).

Regarding `C=CCN1C[C@H](C)N2C(=O)c3ccccc3[C@@]12c1ccc(Cl)cc1`, the activity remaining is 64.3% (inactive).

Take `O=C(c1ccc(SC(F)(F)F)cc1)N1CCN2C(=O)c3ccccc3C12c1ccc(F)cc1` (stereo not given): the activity remaining was -0.72% (active).

For the compound `O=C(c1ccc(OC(F)(F)F)cc1)N1CCN2C(=O)c3ccccc3C12c1ccccc1` (stereo not given), the activity remaining is 1.8% (active).

Consider `O=C(Nc1ccc(Cl)cc1)N1CCN2C(=O)c3ccccc3C12c1ccccc1` (stereo not given), for which the activity remaining is 78.2% (inactive).

On to `O=C(c1ccc(C(F)(F)F)cc1)N1CCCN2C(=O)c3ccccc3C12c1ccc(Cl)cc1` (stereo not given), for which the activity remaining is 75.7% (inactive).

For `Cc1ccc(C(=O)N2CCN3C(=O)c4ccccc4C23c2ccc(Cl)cc2)cc1` (stereo not given), the activity remaining was 17.9% (active).

On to `O=C(c1cc(F)ccc1F)N1CCN2C(=O)c3ccccc3C12c1ccccc1` (stereo not given), for which the activity remaining was 76% (inactive).

Consider `O=C(c1ccc(SC(F)(F)F)cc1)N1CCN2C(=O)c3ccccc3C12c1ccccc1` (stereo not given), for which the activity remaining was 1.05% (active).

Regarding `O=C(c1cccnc1)N1CCN2C(=O)c3ccccc3C12c1ccccc1` (stereo not given), the activity remaining is 74.8% (inactive).

Regarding `O=C(Nc1ccccc1)N1CCN2C(=O)c3ccccc3C12c1ccccc1` (stereo not given), the activity remaining was 85.4% (inactive).

Take `O=C1c2ccccc2C2(c3ccccc3)N1CCN2C(=O)c1c(F)cccc1F` (stereo not given): the activity remaining was 84% (inactive).

Turning to `O=C(c1ccccc1F)N1CCN2C(=O)c3ccccc3C12c1ccccc1` (stereo not given), the activity remaining is 85.8% (inactive).

Turning to `CSc1ccc(C(=O)N2CCN3C(=O)c4ccccc4C23c2ccccc2)cc1` (stereo not given), the activity remaining was 58% (inactive).

`O=C(c1cc(F)cc(F)c1)N1CCCN2C(=O)c3ccccc3C12c1ccc(Cl)cc1` (stereo not given): the activity remaining is 76.8% (inactive).

On to `O=C(c1cc(Cl)cc(Cl)c1)N1CCCN2C(=O)c3ccccc3C12c1ccccc1` (stereo not given), for which the activity remaining is 51.9% (active).

As to `Cc1cccc(C(=O)N2CCN3C(=O)c4ncccc4C23c2ccccc2)c1` (stereo not given), the activity remaining was 68.9% (inactive).

In the case of `O=C(c1ccc(OC(F)F)cc1)N1CCN2C(=O)c3ccccc3C12c1ccc(Cl)cc1` (stereo not given), the activity remaining is 13.3% (active).

Turning to `COc1ccc(C23c4ccccc4C(=O)N2CCN3C(=O)c2ccc(C(F)(F)F)cc2)cc1` (stereo not given), the activity remaining was 48% (active).

For the compound `O=C(c1ccccc1)N1CCN2C(=O)c3ccccc3C12c1ccc(Cl)cc1` (stereo not given), the activity remaining is 1.2% (active).

Take `COc1ccc(C23c4ccccc4C(=O)N2CCN3C(=O)c2ccccc2C)cc1` (stereo not given): the activity remaining is 49.9% (active).

As to `O=C(c1ccccc1)N1CCCN2C(=O)c3ccccc3C12c1ccc(Cl)cc1` (stereo not given), the activity remaining was 82.5% (inactive).

On to `Cc1ccc(S(=O)(=O)N2CCN3C(=O)c4ccccc4C32c2ccccc2)cc1` (stereo not given), for which the activity remaining is 73.4% (inactive).

As to `CN(C)c1ccc(C(=O)N2CCN3C(=O)c4ccccc4C23c2ccc(Cl)cc2)cc1` (stereo not given), the activity remaining is 82.9% (inactive).

`Cc1ccc(C23c4ccccc4C(=O)N2CCN3C(=O)c2ccc(C(F)(F)F)cc2)cc1` (stereo not given): the activity remaining was 28.6% (active).

For the compound `O=C1c2ccccc2C2(c3ccccc3)N1CCN2S(=O)(=O)c1cccc(C(F)(F)F)c1` (stereo not given), the activity remaining was 80% (inactive).

For the compound `O=C1c2ccccc2C2(c3ccc(Cl)cc3)NCCCN12` (stereo not given), the activity remaining is 70.4% (inactive).

`O=C(c1ccc(F)c(F)c1)N1CCCN2C(=O)c3ccccc3C12c1ccc(Cl)cc1` (stereo not given): the activity remaining is 80.4% (inactive).

For the compound `CCCCCC(=O)N1CCN2C(=O)c3ccccc3C12c1ccccc1` (stereo not given), the activity remaining is 75.3% (inactive).

As for `O=C1CCC2(c3ccccc3)Nc3ccccc3N12` (stereo not given), the activity remaining is 81.8% (inactive).

As to `COc1ccc(C23c4ccccc4C(=O)N2CCN3C(=O)c2ccccn2)cc1` (stereo not given), the activity remaining is 66.1% (inactive).

For `O=C(c1ccc(C(F)(F)F)cc1)N1CCN2C(=O)c3ccccc3C12c1ccc(F)cc1` (stereo not given), the activity remaining was 70.2% (inactive).

In the case of `O=C(Nc1ccc(F)cc1F)N1CCN2C(=O)c3ccccc3C12c1ccc(Cl)cc1` (stereo not given), the activity remaining is 77.2% (inactive).

Regarding `COc1ccc(C23c4ccccc4C(=O)N2CCN3C(=O)c2cccc(C(F)(F)F)c2)cc1` (stereo not given), the activity remaining is 47.9% (active).

Take `O=C(c1cccc(C(F)(F)F)c1)N1CCN2C(=O)c3ccccc3C12c1ccc(F)cc1` (stereo not given): the activity remaining was 0.24% (active).

With `O=C(c1ccco1)N1CCN2C(=O)c3ccccc3C12c1ccccc1` (stereo not given), the activity remaining was 81.3% (inactive).

As to `Cc1ccc(C23NCCN2C(=O)c2ccccc23)cc1` (stereo not given), the activity remaining is 77.4% (inactive).

Turning to `O=C(c1ccc(F)cc1Cl)N1CCN2C(=O)c3ccccc3C12c1ccccc1` (stereo not given), the activity remaining was 64.1% (inactive).

On to `CC(C)(C)C(=O)N1CCN2C(=O)c3ccccc3C21c1ccccc1` (stereo not given), for which the activity remaining was 83.6% (inactive).
